# IkB sig inh: suppresses IkB signaling in ABC-DLBCL reporter cells | Potency, µM (series often up to 57.1 µM), inactives show top-dose IkBa stabilization activation | ABC-DLBCL IkBa-CBG/CBR dual luciferase ratio, 4 h; response scale: scaled: untreated 0%, proteasome inhibitor 100% | 110,000 compounds, 0.04% hits; active = well fitted curve in the direction sought with a large enough effect in the signal ratio, not every such curve was filed as active; inconclusive = small, poorly fitted or top-dose-only effect, or a change in a side signal; the % refers to the signal ratio;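 note: the direction sought is a rising ratio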
#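 Curves were fitted separately to fusion (green), unfused (red) and ratio luminescence, then classed by r2, magnitude and activity. Cells: OCI-Ly3, 4 h compound plus doxycycline at 37C; 10 uM MG-132 defined full response.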
# p53ts 39C tox: cytotoxicity in p53ts cells at nonpermissive temperature; Potency, µM (titrated, usually from 46.1 µM), inactives show top-dose activity change, negative = cell killing, actives largely listed as cytotoxic; H1299-p53A138V viability at 39C, ATP luminescence, 24 h; 130,000 compounds, 1.5% hits; note: % is set by controls: 0 for no effect and ±100 for the full control effect; nearly all actives have a fitted effect of over 55% in size
# ERK AVP inh: inhibitors of vasopressin-stimulated ERK signaling pathway; HEK293-V1b, vasopressin-stimulated pERK AlphaScreen; Potency, µM (highest dose often 57.5 µM), for the others: top-dose activity, negative = inhibition, hits mostly inhibitors; 72,000 compounds, 0.99% hits; note: % is set by controls: 0 for no effect and ±100 for the full control effect; nearly all actives have a fitted effect of over 55% in size
#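 HEK293 cells stably expressing V1b receptor, preincubated 30 min at 37 °C with compound, then stimulated 5 min with 25 nM vasopressin. Phospho-ERK by AlphaScreen SureFire after 5 h RT; normalized to DMSO and vasopressin; AC50 by Hill fit.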
# Peg3 imprint: induces erasure of genomic imprints in mouse ES cells; Potency, µM (highest dose often 60.7 µM), for inactives: at the highest dose activity change, positive = activation, hits mostly activators; 110,000 compounds, 0.02% hits; mouse ES Peg3-LacZ reporter, beta-gal luminescence, 40 h; AID 1948
#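 Gelatin-coated wells received 300 freshly trypsinized female ES cells with a Peg3LacZ-Neo reporter on the maternal allele, then incubated 40 hours at 37C. BetaGlo was added for 5 minutes at room temperature before a single luminescence read.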
# p53ts 32C kill: kills p53ts cells at the permissive temperature; Potency, µM (highest dose often 46.1 µM), without a hit: top-dose activity change, negative = cytotoxicity, most hits filed as cytotoxic; AID 924; 130,000 compounds, 0.93% hits; H1299-p53A138V at 32C, ATP luminescence viability, 24 h;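 note: 0% = DMSO and -100% = full killing by reference compound; nearly all actives have a fitted effect of over 55% in size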
#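 H1299-p53 A138V cells (temperature-sensitive p53) exposed 24 h to up to 46 uM compound at 32C, where p53 is wild-type in conformation. Viability read as ATP luminescence and normalised to DMSO and 100 uM tamoxifen. AC50 fitted with the Hill equation.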
# Numbers without * were called inactive; u = inconclusive; x = not tested or not shown; [ ] = dose if it differs, or a comment. In the library only some 2.3% were active in any assay of this set; here they are far more common. Unless noted, calls come from the whole dose curve; as a rule, active = well fitted curve in the direction sought with a large enough effect; inconclusive = small, poorly fitted or top-dose-only effect, or another doubt; inactive = no such curve, though single readings can be large; an effect the other way counts as inactive or inconclusive. Potency is the fitted concentration of half-maximal effect.
SMILES,IkB sig inh,p53ts 39C tox,ERK AVP inh,Peg3 imprint,p53ts 32C kill
NC(=O)C/C=C\CC(N)=O,1%[11.4 µM],-1%[9.22 µM],1%[11.5 µM],-1%[10.9 µM],-4%[9.22 µM]
Cc1ccc(OC2C(O)COC2/C=C/C#Cc2ccc(C(C)(C)C)cc2)cc1 (stereo not drawn),x,2%[9.22 µM],19%[11.5 µM],x,5%[9.22 µM]
N#CC1=C(SCC(=O)c2cc3ccccc3oc2=O)NC(=O)C(C#N)C12CCCC2 (stereo not drawn),u,14%,25µM*,-11%,2%
C=Cc1ccc(Cn2c(C(=O)O)c(CNCc3cc(OC)ccc3OC)c3ccc(C)cc32)cc1,u,13µM*,x,18%[10.9 µM],u
CCCC/C=C/C(NC(=O)c1ccco1)c1ccccc1 (stereo not drawn),x,9%,11%,8%,5%
CCOC(=O)c1cnc(N(C)C)nc1SC(=N)N,0%[11.4 µM],11%[9.22 µM],-23%[11.5 µM],-11%[10.9 µM],-1%[9.22 µM]
CCN(CC)c1ccc(NC(=O)c2ccc(Br)o2)cc1,3%,u,u,-52%,13µM*
CN[C@]1(C)[C@@H]2CC[C@@H](C2)C1(C)C,1%,11%,22%,x,-14%
CCCCN(C)CCCNC(=O)Cn1ncc2c3ccccc3n(Cc3ccccc3)c2c1=O,1%,-13%,x,-17%[10.9 µM],0%
C=CCSc1nnc(-c2ccc(Cl)cc2Cl)o1,-1%,-24%,17%,-31%,u
COc1cc(OC)c(OC)cc1CNc1cc(C)ccc1OC,u,9%,25µM*,-13%,-2%
Cc1nn(C(=O)c2ccc3c(c2)OCO3)c(N)c1-c1ccccc1,12%,u,x,-15%,13µM*
CC(C)(C)c1ccc(C(=O)Nc2cnccn2)cc1,7%,5µM*,-20%,-61%,5µM*
Cc1ccc(S(=O)(=O)Nc2ccccc2C(=O)c2ccc(C)c(C)c2)cc1,u,14%[9.22 µM],18%[11.5 µM],-21%[10.9 µM],-8%[9.22 µM]
NCCCCCCNS(=O)(=O)c1cccc2c(Cl)cccc12,u,32µM*,13%,u,-9%
CC(/C=C/c1cccc(Oc2ccc(F)cc2)c1)N(O)C(N)=O (stereo not drawn),x,x,x,-13%,x
O=C(O)/C=C\C=C/c1ccc2c(c1)OCO2,2%[11.4 µM],6%[9.22 µM],4%[11.5 µM],-40%[10.9 µM],-1%[9.22 µM]
CCCCCCCC/C=C\CCCCCCCC(=O)NCCc1ccc(O)c(O)c1,59%,13µM*,u,-47%,u
CCc1nc(Nc2ccc(N3CCN(C(C)=O)CC3)cc2)c2oc3ccccc3c2n1,u,u,32µM*,-26%,u
Clc1cccc(-n2ncc3c(N4CCCCC4)ncnc32)c1,u,6.3µM*,x,-41%[10.9 µM],3.2µM*
CSc1oc(-c2ccccc2)nc1S(=O)(=O)c1ccc(F)cc1,-1%,9%,26%,-17%,9%
COc1cccc(-n2c(=O)c3sc4ccccc4c3n(CC(=O)Nc3ccccc3OC)c2=O)c1,13%,10µM*,x,-8%[10.9 µM],-12%
c1cc2c(cc1-c1cnc3n1CCC3)OCCO2,u,13µM*,16µM*,-6%,u
Cc1ccc(C2=Nc3ccccc3N(CC(=O)NCc3ccc(Cl)cc3)C(=O)C2)cc1C,-2%,-18%,x,-8%[10.9 µM],4%
c1ccc(Nc2nc(-c3cccs3)cs2)nc1,u,u,8%,-88%,13µM*
SMILES,IkB sig inh,p53ts 39C tox,ERK AVP inh,Peg3 imprint,p53ts 32C kill
CC(=O)[C@@H](C)CCO[C@@]1(C)OCC[C@@H]1C,-1%[11.4 µM],-21%[9.22 µM],13%[11.5 µM],-8%[10.9 µM],-6%[9.22 µM]
CCN(CC)CCCNC(=O)c1nn(C)c2c1CSc1ccccc1-2,u,20µM*,x,8%[10.9 µM],u
Cc1ccnc(NC(=O)CCC2CCCCC2)c1,u,13µM*,-2%,-32%,13µM*
Cc1cc(C2(c3cc(C)c(O)cc3C)OS(=O)(=O)c3ccccc32)c(C)cc1O,1%,-6%,u,3%,2%[1.84 µM]
Nc1ncnc2c([C@@H]3O[C@@H](CO)[C@H](O)[C@@H]3O)nsc12,u,1%[9.22 µM],18%[11.5 µM],-43%[10.9 µM],20%[9.22 µM]
O=C(CSc1nc2ccccc2s1)c1sc2sc3ccccc3[n+]2c1O,1%[11.4 µM],-2%[9.22 µM],-1%[11.5 µM],9%[10.9 µM],-5%[9.22 µM]
Cc1ccc(C)c(-n2nnnc2Sc2nnnn2-c2ccccc2)c1,u,10µM*,37%,-27%,-14%
C[C@@H]1CC2(OC(O)[C@]3(C)O[C@H]23)O[C@H]2C[C@@]3(C)[C@@H]4CC[C@H]5C(C)(C)C(O[C@@H]6OC[C@@H](O)[C@H](O)[C@H]6O)CC[C@@]56C[C@@]46CC[C@]3(C)[C@@H]12 (stereo partly drawn),1%,-5%,6%,-6%,10%[1.84 µM]
CC(=O)O[C@@H]1CC[C@]2(C)[C@H]3CC[C@]4(C)[C@H](C[C@H]5CCCC[C@@]54C(C)=O)[C@@H]3CC(=O)[C@@]2(O)C1,1%[11.4 µM],x,x,x,x
Cn1c(NC(=O)c2cc(-c3ccc4c(c3)OCO4)nc3ccccc23)cc(=O)n(C)c1=O,0%,13µM*,24%,-10%,16µM*
Cc1ccc(-c2nc3cccnc3s2)cc1NC(=O)Cc1ccccc1,u,u,x,-27%[10.9 µM],u
O=C(Nc1nnc(SCC(=O)N2CCCc3ccccc32)s1)c1ccc2ccccc2c1,x,3.2µM*,x,x,x
Cc1ccc(CNc2cc(C)nc3nc(-c4cccc(C)c4)nn23)cc1,5%,u,x,-14%[10.9 µM],-3%
CCOCCOC(=O)c1[nH]c2c(c1C)C(=O)CC(c1ccc(N(C)C)cc1)C2 (stereo not drawn),4%,-8%,25µM*,-22%,3%
O=C(CSc1c2c(nc3cc(Cl)ccc13)CCCC2)NCc1ccccc1Cl,u,u,x,-14%[10.9 µM],-5%
CC(=O)N1CCc2cc(NC(=O)c3ccc(C)cc3)ccc21,-2%,10µM*,-23%,-9%,6.3µM*
COc1cccc(NC(=O)c2oc3ccccc3c2NC(=O)c2ccc3c(c2)OCO3)c1,3%,10µM*,11%,-3%,10µM*
Fc1ccc(Nc2nc3nonc3nc2Nc2cccc(C(F)(F)F)c2)cc1,u,13µM*,x,-25%[10.9 µM],u
Oc1ccccc1Nc1nc(NCC2CCCO2)c2ccccc2n1 (stereo not drawn),u,u,-13%,-14%,u
Cc1ccc(CNS(=O)(=O)c2cc(C(=O)Nc3cccc(C(F)(F)F)c3)ccc2F)cc1,u,13µM*,x,-8%[10.9 µM],-18%
Cc1ccc(N2CCN(C(=O)c3c(C)oc4ncnc(N5CCCCC5)c34)CC2)c(C)c1,u,20µM*,x,15%[10.9 µM],15%
COC(=O)c1c(NC(=O)c2ccc(C)o2)sc2c1CCCCC2,9%,-28%,64%,-34%,-13%
Cc1cc(C)c(C#N)c(N2CCOCC2)n1,x,10%,x,x,8%
CCc1ccc(C2CC(=O)c3c([nH]c(C(=O)OCCOc4ccccc4)c3C)C2)cc1 (stereo not drawn),-1%,13µM*,x,-27%[10.9 µM],u
Cn1c(=O)c2c(nc(CN3CCOCC3)n2CCN2CCOCC2)n(C)c1=O,-1%,-11%,7%,6%,-2%
